# Compound activity deposited in PubChem BioAssay by National Center for Advancing Translational Sciences (NCATS).
# Sampled rows, rich in hits. Any-hit rate of the full collection: about 2.4%.
# FEN1 inh-1: blocks human flap endonuclease 1. Recombinant FEN1 flap cleavage, fluorescence, 15 min. Potency, µM (top dose mostly 114 µM), for inactives: top-dose activity change, negative = inhibition, hits mostly inhibitors. AID 588795. 0.35% of 390,000 active; note: % is set by controls: 0 for no effect and ±100 for the full control effect; nearly all actives have a fitted effect of over 65% in size
#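 Recombinant FEN1 (10 nM) was preincubated with pin-transferred compounds for 15 min at room temperature, then flap DNA substrate (50 nM final) was added. Plates were read at 0 and 15 min, and normalized concentration–response data were fitted to a four-parameter Hill equation.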
# Pol eta inh-1: DNA polymerase eta (human) inhibition. Q9Y253. recombinant Pol eta, fluorescent DNA replication assay. Potency, µM (titrated, usually from 114 µM), for inactives: at the highest dose activity change, negative = inhibition, actives largely listed as inhibitors. 1.2% of 390,000 active; note: % is set by controls: 0 for no effect and ±100 for the full control effect
# Target sequence (Q9Y253 whole entry, looked up): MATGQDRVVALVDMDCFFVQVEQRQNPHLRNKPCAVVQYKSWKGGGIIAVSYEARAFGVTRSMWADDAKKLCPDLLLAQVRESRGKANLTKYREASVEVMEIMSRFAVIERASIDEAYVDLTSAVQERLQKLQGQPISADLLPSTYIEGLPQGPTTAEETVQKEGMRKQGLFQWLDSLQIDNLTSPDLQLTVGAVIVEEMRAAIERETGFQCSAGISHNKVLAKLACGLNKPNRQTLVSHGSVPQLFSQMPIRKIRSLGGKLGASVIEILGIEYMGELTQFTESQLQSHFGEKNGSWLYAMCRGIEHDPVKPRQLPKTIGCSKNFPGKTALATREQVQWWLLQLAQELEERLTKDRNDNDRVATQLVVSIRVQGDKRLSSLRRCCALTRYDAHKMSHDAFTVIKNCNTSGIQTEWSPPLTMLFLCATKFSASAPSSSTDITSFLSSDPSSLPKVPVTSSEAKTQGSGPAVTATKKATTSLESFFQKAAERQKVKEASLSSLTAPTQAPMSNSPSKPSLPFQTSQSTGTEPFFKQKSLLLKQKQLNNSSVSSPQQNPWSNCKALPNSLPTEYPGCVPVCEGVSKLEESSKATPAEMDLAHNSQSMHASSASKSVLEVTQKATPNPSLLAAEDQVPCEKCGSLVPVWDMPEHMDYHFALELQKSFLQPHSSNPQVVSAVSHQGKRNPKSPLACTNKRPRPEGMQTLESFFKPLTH
#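 Pol eta (10 nM) was preincubated with compounds for 15 min at room temperature, after which fluorescent replication substrate (50 nM final) was added to start the reaction. Fluorescence was read kinetically at 0 and 10 min.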
# Pol beta inh: blocks human DNA polymerase beta activity; Pol beta primer extension/strand displacement, fluorescence kinetic; Potency, µM (titrated, usually from 114 µM), inactives show top-dose activity change, negative = inhibition, usual class: inhibitors; 1.3% of 340,000 active; AID 485314; note: % is set by controls: 0 for no effect and ±100 for the full control effect
#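 Preincubation: enzyme (10 nM) with compound, 15 min, RT. Reaction: substrate added to 50 nM final. Reads: 0 and 10 min. Analysis: normalized, Hill fit.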
# POLI inh: DNA polymerase iota (human) inhibition; Potency, µM (top dose mostly 115 µM), inactives show at the top dose activity, negative = inhibition, usual class: inhibitors; 1% of 390,000 active; AID 588590; Q9UNA4; Pol iota fluorescent replication assay, 10 min
#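 Fluorescent replication assay read twice, at 0 min and 10 min after adding 50 nM (final) substrate. Enzyme (10 nM) and compounds were first incubated 15 min at room temperature; enzyme-free buffer wells were negative controls.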
# Tb PGK inh: T. brucei PGK inhibition; PGK/GAPDH coupled, Kinase-Glo luminescence, 60 min; Potency, µM (doses to about 57.5 µM), inactives show at the top dose activity change, negative = inhibition, most hits filed as inhibitors; 0.043% of 380,000 active; note: % is set by controls: 0 for no effect and ±100 for the full control effect; nearly all actives have a fitted effect of over 60% in size
#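 Luminescent ATP detection (Kinase-Glo Plus) follows a 60-minute room-temperature incubation, with wells lacking PGK as controls. Buffer: 100 mM TEA (pH 7.6), 5 mM MgCl2, 0.01% Tween-20. Coupling enzyme GAPDH (100 nM final) supplies unstable 1,3-BPG in-well.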
# Pol kappa inh-1: DNA polymerase kappa (human) inhibition. Q9UBT6. purified Pol kappa, fluorescent DNA synthesis assay, 10 min. Potency, µM (titrated, usually from 107 µM), for the others: top-dose activity, negative = inhibition, most hits filed as inhibitors. 0.53% of 400,000 active. AID 588579; note: % is set by controls: 0 for no effect and ±100 for the full control effect
#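 10 nM Pol kappa was preincubated with compounds for 15 min at room temperature. Reaction started with 50 nM (final) substrate. Fluorescence read kinetically at 0 and 10 min.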
# PGK validate: TbPGK inhibition, hit validation; shares compounds with Pol kappa inh-1; 79% of 500 active; Potency, µM (top dose mostly 57.5 µM), inactives show at the top dose activity change, negative = inhibition, actives largely listed as inhibitors; TbPGK coupled GAPDH assay, Kinase-Glo luminescence; AID 686980; note: % is set by controls: 0 for no effect and ±100 for the full control effect; nearly all actives have a fitted effect of over 65% in size
# POLI cherry-pick: Confirm cherry-picked inhibitors of human polymerase iota | shares compounds with Pol kappa inh-1 | Pol iota primer extension, TAMRA/BHQ fluorescence | Potency, µM, hits mostly inhibitors | 77% of 1,500 active
# Pol kappa inh-2: Pol kappa (human) inhibition, cherry-pick confirmation | shares compounds with Pol eta inh-1 | AID 720501 | Potency, µM, actives largely listed as inhibitors | purified Pol-kappa, fluorescent strand-displacement substrate | 76% of 920 active
# Pol eta inh-2: confirmation of human DNA polymerase eta inhibitors; shares compounds with Pol eta inh-1; Pol eta primer extension, TAMRA/BHQ fluorescence, 10 min; Potency, µM, hits mostly inhibitors; 64% of 2,600 active
# FEN1 inh-2: confirmation of human FEN1 inhibitors. Potency, µM, usual class: inhibitors. shares compounds with FEN1 inh-1. FEN1 flap cleavage, TAMRA/BHQ2 fluorogenic DNA substrate. 79% of 880 active; note: nearly all actives have a fitted effect of over 60% in size
# * = called active by the depositor; i = inactive; ? = inconclusive; . = no result given; [ ] = remark or other dose. Calls come from the whole dose curve; as a rule, active = well fitted curve in the direction sought with a large enough effect; inconclusive = small, poorly fitted or top-dose-only effect, or another doubt; inactive = no such curve, though single readings can be large; an effect the other way counts as inactive or inconclusive. Potency is the fitted concentration of half-maximal effect.
SMILES,FEN1 inh-1,Pol eta inh-1,Pol beta inh,POLI inh,Tb PGK inh,Pol kappa inh-1,POLI cherry-pick,Pol eta inh-2,FEN1 inh-2,others
Cc1ccc(-c2csc3ncnc(Sc4nnnn4-c4ccccc4)c23)cc1,-17%,.,.,-6%,.,-15%,.,.,.,
COc1ccc2c(c1)Oc1nc(-c3ccc(C)cc3)nc(SCC(=O)Nc3cccc(C(=O)O)c3)c1C2,.,.,.,.,.,.,.,.,.,Pol kappa inh-2=30*
CCCc1cc(=O)oc2cc(OCC(=O)Nc3ccc(S(N)(=O)=O)cc3)ccc12,?,10µM*,89µM*,5µM*,?,40µM*,38*,.,67*,
CCCc1c(C)[nH]c2ccc(C(=O)O)cc2c1=S,45µM*,3.2µM*,?,6.3µM*,?,32µM*,17*,5.4*,43*,
CC(=O)Nc1ccc(-n2nnnc2SCC(=O)Nc2cccc(NC(=O)c3ccco3)c2)cc1,?,?,?,28µM*,-6%,-55%,53*,?,?,
COc1ccc(-c2nn(C)c3sc(C(=O)Nc4cc(OC)c(OC)c(OC)c4)cc23)cc1OC,10µM*,40µM*,45µM*,22µM*,7%,50µM*,38*,60*,7.6*,
Cc1cccc(OCC(=O)Nc2cc(-c3nc4cc(Cl)ccc4o3)ccc2C)c1,15%,.,.,-11%,.,-12%,.,.,.,
Cc1cc2nc3c(=O)[nH]c(=O)[nH]c3nc2c([N+](=O)[O-])c1N,45µM*,3.5µM*,35µM*,?,?,28µM*,24*,21*,38*,Pol kappa inh-2=17*
COc1ccc2[nH]c(C)c(C(=O)CN(C)CC(OC)OC)c2c1,9%,.,.,9%,.,-4%,.,.,.,
CN1CCc2c(sc(/N=C/c3c[nH]c4ccccc34)c2C#N)C1,?,-18%,2%,95%,-1%,-16%,.,.,?,
COc1ccccc1OCCn1c(CCNC(=O)C2CCCCC2)nc2ccccc21,2%,.,.,32%,.,-3%,.,.,.,
Cc1ccc(CN2C(=O)c3ccccc3Sc3ccc(C(=O)NCc4ccco4)cc32)cc1,1%,-12%,-13%,-1%,4%,-9%[60.1 µM],.,.,.,
COc1cc(/C=N/NC(=O)c2cc(-c3cccn3C)n[nH]2)cc(OC)c1OC,?,28µM*,?,3.5µM*,-1%,?,?,27*,.,Pol kappa inh-2=19*
CC1(C)CCC[C@@](C)([C@H]2CC[C@]3(C)[C@@H]2[C@H](O)CC2[C@@]4(C)CC[C@H](O)C(C)(C)[C@@H]4[C@@H](O)C[C@]23C)O1 (stereo partly specified),.,.,.,.,.,1%[60.1 µM],.,.,.,
Cc1ccc2nc3sc(C(=O)Nc4ccncc4)cc3cc2c1,.,.,.,.,.,.,?,.,.,
Cc1cccc(N=C2NC(=O)/C(=C/C=C/c3ccco3)S2)c1C,45µM*,1.8µM*,2.5µM*,3.5µM*,?,14µM*,67*,27*,76*,
Cc1ccc(NC(=O)CSc2nc3[nH]c(=O)cc(O)c3s2)c(Br)c1,14%,-18%,.,-16%,9%,-19%,.,.,.,
Nc1ccc2cc3[nH]c4cc(N)ccc4c3nc2c1,11µM*,4.5µM*,.,8.9µM*,-14%,16µM*,19*,.,12*,
Cc1nc2nc(NC(=O)c3ccc(C(C)(C)C)cc3)[nH]n2c(=O)c1Cc1ccccc1,-8%,-1%,-1%,2%,-6%,-19%,.,.,.,
CCc1ccccc1NC(=O)Cn1nnc(-c2nc(-c3ccncc3)no2)c1N,19%,.,?,19%,.,-10%,.,.,.,
Cc1csc(NC(=O)CSc2nsc(SCC(=O)Nc3nc(C)cs3)c2C#N)n1,-6%,-4%,27%,-1%,-15%,-19%,.,.,.,
CCc1cccc(NC(=O)CSc2n[nH]c(-c3ccccc3Cl)n2)c1,-15%,-8%,-23%,-9%,i,-13%[60.1 µM],.,.,.,
CC(=O)Nc1sc2c(c1-c1nc3ccccc3s1)CCNC2,.,.,.,.,.,.,21*,.,3.4*,Pol kappa inh-2=8.4*
CCOc1ccccc1Nc1nc2ccccc2n2cnnc12,-1%,-18%,1%,16%,i,-2%,.,.,.,
NS(=O)(=O)c1ccc(CCNC(=O)c2ccc3nccnc3c2)cc1,?,3.2µM*,.,20µM*,?,32µM*,17*,12*,?,Pol kappa inh-2=4.2*
SMILES,FEN1 inh-1,Pol eta inh-1,Pol beta inh,POLI inh,Tb PGK inh,Pol kappa inh-1,POLI cherry-pick,Pol eta inh-2,FEN1 inh-2,others
COC(=O)c1ccccc1-c1c2ccc(=N)cc-2oc2cc(N)ccc12,28µM*,50µM*,.,79µM*,-11%,28µM*,24*,76*,67*,Pol kappa inh-2=47*
CCOC(=O)Cn1c(=O)n(CC2CCCO2)c2nc(-c3ccc(CC)cc3)nc(C(N)=O)c21 (stereo unspecified),-2%,-11%,6%,-12%,-7%,2%[60.1 µM],.,.,.,
O=c1cc(O)c2sc3nc(-c4cccnc4)cc(C(F)(F)F)c3c2[nH]1,?,?,13µM*,18µM*,-20%,?,67*,?,.,
Cc1cccc2c(N=NC(=O)c3ccc(NS(=O)(=O)c4cccs4)cc3)c(O)[nH]c12,?,11µM*,.,?,?,?,17*,19*,34*,
Cc1cc(=O)[nH]c2cc(N)ccc12,2%,.,.,72%,.,5%,.,.,.,
O=C(CCN1C(=O)/C(=C\C=C\c2ccccc2)SC1=S)Nc1cccc(C(=O)O)c1,-31%,22µM*,50µM*,-20%,-27%,79µM*,75*,54*,.,
